DAGLB inh: DAGLB lipase inhibitors, primary screen, biochemical, fluorescence, HTS | Diacylglycerol lipase-beta (Homo sapiens), Q8NCG7 | HEK293T DAGLB membrane lysate, EnzChek fluorogenic substrate | inhibition, % at 5.17 µM | 340,000 tested, 0.059% active | AID 504411, 2011; in the data active = inhibition above about 34%;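 note: 0% = enzyme with vehicle and 100% = wells lacking enzyme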
Target sequence (Q8NCG7 whole entry, looked up): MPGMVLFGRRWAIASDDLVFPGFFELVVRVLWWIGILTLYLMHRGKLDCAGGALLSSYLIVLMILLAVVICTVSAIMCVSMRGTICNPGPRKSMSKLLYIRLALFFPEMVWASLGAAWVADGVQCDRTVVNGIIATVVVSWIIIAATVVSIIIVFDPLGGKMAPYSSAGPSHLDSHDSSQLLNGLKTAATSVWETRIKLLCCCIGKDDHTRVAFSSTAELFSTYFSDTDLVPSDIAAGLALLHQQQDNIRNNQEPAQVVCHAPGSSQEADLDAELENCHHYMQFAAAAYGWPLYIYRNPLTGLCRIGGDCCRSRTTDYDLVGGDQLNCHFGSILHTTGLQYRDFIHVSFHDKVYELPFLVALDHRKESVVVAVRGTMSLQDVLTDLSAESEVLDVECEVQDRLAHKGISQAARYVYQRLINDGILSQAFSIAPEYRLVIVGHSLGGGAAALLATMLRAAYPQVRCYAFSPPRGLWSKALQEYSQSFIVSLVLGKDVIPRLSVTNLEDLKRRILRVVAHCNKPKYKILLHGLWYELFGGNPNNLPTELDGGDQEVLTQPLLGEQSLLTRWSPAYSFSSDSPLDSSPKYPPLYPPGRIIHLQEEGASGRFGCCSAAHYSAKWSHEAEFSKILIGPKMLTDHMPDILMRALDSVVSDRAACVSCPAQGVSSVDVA
V-ATPase pH: regulators of yeast V-ATPase proton pumping, primary screen, pHLuorin cytosolic pH fluorescence. S. cerevisiae. response, % at 10 µM. 350,000 tested, 0.37% active. AID 504577, 2011; in the data active = response mostly above about 7.3%, no sharp cut-off; inactive = mostly below about 5.4%; note: actives read high
HDAC3 inhib: HDAC3 deacetylase inhibitors, primary screen, biochemical, fluorescence, cell-free homogeneous; recombinant HDAC3, fluorogenic peptide/trypsin coupled; AID 2718, 2010; 320,000 tested, 0.15% active; inhibition, % at 8.3 µM; in the data active = inhibition above about 26%, passing the limit was not always enough
beta cell repl: inducers of MIN6 beta-cell proliferation, primary screen, ATP luminescence, uHTS. 330,000 tested, 0.29% active. MIN6 cells proliferation, ATPlite luminescence, 48 h; cells starved in 0.2% serum; 100% = growth in 10% serum. proliferation, % at 10 µM. AID 2380, 2010;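 active = compounds whose signal lies at least 3.5 SD above the mean of all wells on their plate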;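 note: 0% = DMSO-treated cells in low-serum medium and 100% = 10% serum control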
Rtt109 Vps75: inhibitors of C. albicans Rtt109/Vps75 HAT, primary screen, biochemical, ThioGlo CoA-SH fluorescence, plate reader; Histone acetyltransferase RTT109 (Candida albicans (strain SC5314 / ATCC MYA-2876)), …; AID 540336, 2011; inhibition, % at 34.9 µM; 330,000 tested, 0.16% active; purified Rtt109/Vps75, 4 h;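 active = inhibition of at least 50% in every replicate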
* = called active by the depositor. Rows were chosen to be rich in hits. Some 0.96% of all compounds tested hit in one or more screens of this group.

Screening CCOC(=O)c1c(C)[nH]c(C)c1C(=O)CSc1nc2ccccc2c(=O)n1-c1ccc(C)cc1 returned DAGLB inh -1, V-ATPase pH -1, HDAC3 inhib 31*, beta cell repl -3 and Rtt109 Vps75 6.
For CCOC(=O)C1(CCc2ccccc2)CCN(Cc2cnc(N(C)C)s2)CC1 the results were DAGLB inh -2, V-ATPase pH 1, HDAC3 inhib 7, beta cell repl -1 and Rtt109 Vps75 10.
`COc1ccc2c(c1)c(C(=O)O)c(C)n2-c1ccc(Cl)cc1` gave DAGLB inh -1, V-ATPase pH -1, HDAC3 inhib 7, beta cell repl -2 and Rtt109 Vps75 1.
c1ccc(CSc2ncnc3c2cnn3Cc2ccccc2)cc1 was read as DAGLB inh -3, V-ATPase pH 17*, HDAC3 inhib -1, beta cell repl -4 and Rtt109 Vps75 -1.
CCOC(=O)c1c(C)[nH]c(C)c1C(=O)COC(=O)c1ccc(O)cc1 was read as DAGLB inh -3, V-ATPase pH -1, HDAC3 inhib -2, beta cell repl -2 and Rtt109 Vps75 16.
O=C(O)CSCC(=O)NC1CCCc2ccccc21 (stereo not given) was read as DAGLB inh -2, V-ATPase pH 3, HDAC3 inhib -1, beta cell repl -4 and Rtt109 Vps75 -1.
COc1ccc2c(C=Nc3c(C)n(C)n(-c4ccccc4)c3=O)c(O)n(Cc3ccco3)c(=O)c2c1 was read as DAGLB inh 4, V-ATPase pH 7, HDAC3 inhib 11, beta cell repl -5 and Rtt109 Vps75 -15.
Screening CCOC(=O)CSC(=S)NC(=O)c1ccc(OC)cc1 returned DAGLB inh -3, V-ATPase pH 3, HDAC3 inhib 79*, beta cell repl 0 and Rtt109 Vps75 8.
`COC(=O)c1cn(-c2ccc(Cl)cc2)c(=O)c2ccccc12` gave DAGLB inh -8, V-ATPase pH -2, HDAC3 inhib -5, beta cell repl 2 and Rtt109 Vps75 -10.
`COc1ccccc1C(=O)COC(=O)c1cc(S(=O)(=O)N2CCCCC2)ccc1N1CCOCC1` gave DAGLB inh 1, V-ATPase pH -2, HDAC3 inhib 7, beta cell repl 0 and Rtt109 Vps75 3.
Screening C#CCOCCOCCOCCNc1nc(N2CCN(C(=O)CCCCCCCCCCNC(=O)[C@H](CCCCN)n3cc(CCO)nn3)CC2)nc(N2CCN(C(=O)CCCCCCCCCCNC(=O)[C@H](CCCN=C(N)N)n3cc(C[C@@H](C)CC)nn3)CC2)n1 returned DAGLB inh 1, V-ATPase pH -3, HDAC3 inhib 29*, beta cell repl -8 and Rtt109 Vps75 2.
`CCCCN1C(=O)C(CC(=O)NCCCN(C)C)CC(C(=O)N(CC)CC)=C1C` (stereo not given) gave DAGLB inh 2 and V-ATPase pH 1.
Screening COc1ccc(/C=N/NC(=O)COc2ccc(Cl)cc2Cl)cc1Cn1nc(C)cc1C returned DAGLB inh 1, V-ATPase pH 2, HDAC3 inhib -12, beta cell repl 3 and Rtt109 Vps75 54*.
Screening Cc1cc(NC(=O)CN2C(=O)CC(c3ccco3)Sc3ccccc32)no1 (stereo not given) returned DAGLB inh 3, V-ATPase pH 0, HDAC3 inhib 41*, beta cell repl 2 and Rtt109 Vps75 11.
Screening O=C(O)c1ccc(OCc2ccc(C(=O)O)o2)cc1 returned DAGLB inh -2, V-ATPase pH 2, HDAC3 inhib -3, beta cell repl 3 and Rtt109 Vps75 -10.
`Cc1c(C(=O)N2CCC[C@H]2CO)oc2c(F)cccc12` gave DAGLB inh 0, V-ATPase pH -1, HDAC3 inhib 1, beta cell repl 0 and Rtt109 Vps75 57*.
COc1ccc(S(=O)(=O)N2CCC(O)(c3ccc(Cl)cc3)CC2)cc1 was read as DAGLB inh -7, V-ATPase pH -1, beta cell repl -4 and Rtt109 Vps75 5.
Screening CCCCCCCCCCCCCCCCn1cc[n+](C)c1 returned DAGLB inh 3, V-ATPase pH 6, HDAC3 inhib inconclusive, beta cell repl -4 and Rtt109 Vps75 95*.
`O=C(CNC(=O)c1sc2ccccc2c1Cl)NCc1ccc(F)cc1` gave DAGLB inh -9, V-ATPase pH 18*, HDAC3 inhib 1, beta cell repl -4 and Rtt109 Vps75 1.
`COc1ccc(C(=O)n2nc(-c3ccccc3)nc2N)cc1OC` gave DAGLB inh -8, V-ATPase pH -7, HDAC3 inhib 62*, beta cell repl -1 and Rtt109 Vps75 0.
`O=C(CC1SC(N2CCCCC2)=NC1=O)Nc1cccc(C(=O)Nc2ncccc2O)c1` (stereo not given) gave DAGLB inh -2, V-ATPase pH 11, HDAC3 inhib 65*, beta cell repl 3 and Rtt109 Vps75 -4.
`CCC(C)c1c(O)nc(SCC(=O)Nc2ccccc2)[nH]c1=O` (stereo not given) gave DAGLB inh -2, V-ATPase pH 1, HDAC3 inhib 0, beta cell repl -4 and Rtt109 Vps75 -1.
`COc1ccc(NC(C)=O)cc1NC(=O)CN1CCN(S(=O)(=O)c2ccc(C(C)C)cc2)CC1` gave DAGLB inh -3, V-ATPase pH 19*, HDAC3 inhib -4, beta cell repl -3 and Rtt109 Vps75 3.
COc1cc(/C=C2\N=C(C)OC2=O)cc(Cl)c1OC(C)=O was read as DAGLB inh 0, V-ATPase pH 1, HDAC3 inhib 3, beta cell repl -2 and Rtt109 Vps75 3.
Screening COc1cccc(NC(=O)CSc2nc(C3CC3)nc3ccccc23)c1 returned DAGLB inh -10, V-ATPase pH -4, HDAC3 inhib 4, beta cell repl 0 and Rtt109 Vps75 9.
`Cc1ccccc1-n1c(C)nnc1SCC(=O)N(C)C1CCS(=O)(=O)C1` (stereo not given) gave DAGLB inh 2, V-ATPase pH 15*, HDAC3 inhib -2, beta cell repl -2 and Rtt109 Vps75 -11.
For Cc1cc(N)c2cc(NC(=O)/C=C/c3ccccc3Cl)ccc2n1 the results were DAGLB inh 1, V-ATPase pH 3, HDAC3 inhib -7, beta cell repl -6 and Rtt109 Vps75 90*.
O=C(CCn1c(=O)c2ccccc2n(Cc2cccc([N+](=O)[O-])c2)c1=O)N1CCc2ccccc2C1 was read as DAGLB inh 0, V-ATPase pH -7, HDAC3 inhib 2, beta cell repl 2 and Rtt109 Vps75 59*.
For N#Cc1c(Nc2ccccc2)s[nH]c1=O the results were DAGLB inh 0, V-ATPase pH 1, HDAC3 inhib 1, beta cell repl -5 and Rtt109 Vps75 111*.
For N#Cc1ncc(-c2ccc3c(c2)OCCOCCOCCOCCOCCO3)nc1C#N the results were DAGLB inh -1, V-ATPase pH 2, HDAC3 inhib 2, beta cell repl -5 and Rtt109 Vps75 -5.

Screening results (PubChem)
